# Most compounds without a hit are left out; they make up all but 17% or so of the library.
# HepG2 viability: counter-screen for TGF-b inhibitors: cytotoxicity in HepG2 cells; 0.76% of 410,000 active; Potency, µM (doses to about 46.1 µM), most hits filed as cytotoxic; HepG2 CAGA-GFP viability, ATP luminescence, 18 h
#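 HepG2 CAGA-GFP cells (1000/well, DMEM with 1% FBS) received compound, then TGF-beta at 500 pg/mL final, and were incubated 18 hours at 37 degrees C. Viability was read by CellTiter-Glo luminescence. Media-only wells were set as complete cell-killing and DMSO as no toxicity.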
# HT1080-NT tox: kills 2HG-producing HT-1080-NT fibrosarcoma cells; HT-1080-NT fibrosarcoma viability, CellTiter-Glo ATP luminescence, 48 h; Potency, µM (series often up to 46.1 µM), actives largely listed as cytotoxic; 1.6% of 360,000 active;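 further: NT is the 2HG producing partner of a matched IDH1 knockdown line; nearly all actives have a fitted effect of over 55% in size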
#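 Viability of the 2HG-overproducing fibrosarcoma line after 48 hours of compound exposure at 37 degrees C was determined by luminescence with CellTiter-Glo, and concentration-effect curves were then fitted and categorized.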
# DT40 TDP1 CPT: DT40-hTDP1 cell growth loss with CPT. chicken DT40 Tdp1-/-;hTDP1 cells + 20 nM CPT, ATP luminescence, 48 h. Potency, µM (doses to about 46.2 µM), actives largely listed as inhibitors. 12% of 420,000 active. AID 686979; further: nearly all actives have a fitted effect of over 55% in size
#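 Cell growth measured by CellTiter-Glo luminescence after a minimum 48 h, 37 C compound exposure with 20 nM CPT in Tdp1-knockout DT40 cells stably expressing hTDP1, seeded 400/well; qHTS titration format.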
# HT1080 IDH1KD tx: HT-1080 IDH1 knockdown cell toxicity (counter line); HT-1080 IDH1 knockdown viability, ATP luminescence, 48 h; Potency, µM (highest dose often 46.1 µM), most hits filed as cytotoxic; 2% of 360,000 active; AID 686971
#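 IDH1KD HT-1080 cells, 750/well, RPMI + 5% FBS; compound pinned after 2 h settling; 48 h, 37 °C; CellTiter-Glo luminescence; % activity normalised to DMSO and no-cell wells; curves fitted, classed by r2 and efficacy.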
# TDP1 cell noCPT: qHTS for Inhibitors of human tyrosyl-DNA phosphodiesterase 1 (TDP1): qHTS in cells in absence of CPT | Potency, µM (top dose mostly 46.2 µM), most hits filed as inhibitors | 15% of 420,000 active | DT40 Tdp1-/- hTDP1 cells, no CPT, ATP luminescence, 48 h; further: nearly all actives have a fitted effect of over 55% in size
#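 Chicken DT40 Tdp1-/- cells complemented with human TDP1, screened without camptothecin (DMSO vehicle only), 400 cells/well. Compounds pin-transferred, cells incubated at 37 °C for at least 48 hr. Growth read as ATP-dependent luminescence (CellTiter-Glo, 30 min at RT).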
# TGFb inhibitor: inhibitors of TGF-b signaling | HepG2 CAGA-GFP TGF-b/SMAD3 reporter, GFP fluorescence, 18 h; TGF-beta stimulated, 500 pg/mL final | Potency, µM (doses to about 46.1 µM), hits mostly inhibitors | 1.2% of 410,000 active; further: nearly all actives have a fitted effect of over 65% in size
#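 Using HEPG2 CAGA-GFP reporter cells at 1000 cells/well, we pinned test compounds, stimulated with recombinant TGF-beta (500 pg/mL final) and measured total well GFP after 18 h.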
# Numbers stand for hits; n = inactive; u = inconclusive; x = no result given; [ ] = another dose, or the depositor's remark. The call rests on the fitted dose curve; in most records, active means well fitted curve in the direction sought with a large enough effect; inconclusive means small, poorly fitted or top-dose-only effect, or another doubt; inactive means no such curve, though single readings can be large; an effect the other way counts as inactive or inconclusive.
SMILES,HepG2 viability,HT1080-NT tox,DT40 TDP1 CPT,HT1080 IDH1KD tx,TDP1 cell noCPT,TGFb inhibitor
CCOc1ccc(NC(=O)CCCNC(=O)Cn2cnc3sc(C)c(C)c3c2=O)cc1,n,u,n,u,n,n
CCCC(=O)NC(c1ccccc1)c1c(O)ccc2ccccc12 (configuration not stated),n,n,u,n,8.2µM,u
CN(c1ccccc1)S(=O)(=O)c1cccc(C(=O)NCCc2c[nH]c3ccccc23)c1,n,n,15µM,n,u,u
CN(Cc1cnccn1)C(=O)C1CCC(=O)N(CCc2ccc(Cl)cc2)C1 (configuration not stated),n,n,n,n,n,n
CC(C)C(=O)NC(c1ccc([N+](=O)[O-])cc1)c1c(O)ccc2ccccc12 (configuration not stated),n,u,17.8µM,u,u,u
CC1CCCCC12NC(=O)N(CC(=O)Nc1ccc(N3CCOCC3)cc1)C2=O (configuration not stated),n,n,n,n,n,n
COc1ccc(OC)c(CCNC(=O)Cn2nc(C)c3c(C)n(-c4ccc(C)cc4)nc3c2=O)c1,n,n,n,n,15µM,u
COC(=O)C1CCCCN1Cc1nc(N2CCCN(C(C)=O)CC2)c2ccccc2n1 (configuration not stated),x,x,n[9.04 µM],x,n,x
O=C(Nc1cccnc1)c1ccc([N+](=O)[O-])cc1Cl,n,n,n,n,n,n
C=C1C(=O)O[C@H]2C[C@]3(C)C([C@@H](OC(=O)/C(C)=C/C)[C@H]12)[C@](C)(O)CC[C@H]3O (some centres not stated),n,u,15µM,u,8.2µM,u
O=C(O)C(=O)/C(=C\c1cccc2ccccc12)c1ccc2ccccc2n1,n,u,u,u,18µM,n
Fc1ccccc1/C=N/n1cc(-c2ccccc2)[nH]c1=S,n,n,15µM,n,8.2µM,n
COc1cc(OC)c(OC)cc1/C=C/c1cc(C(F)(F)F)[nH]c(=O)n1,n,n,n,n,n,n
COc1ccc(Cc2nnc(NCCO)[nH]c2=O)cc1OC,n,n,16µM,n,8.2µM,n
COc1ccc(C(=O)NC2CC2)cc1OC1CCN(Cc2ccc(F)cc2Cl)CC1,n,n,u,n,18µM,n
Cc1cc(C)c(C(=O)/C=C/c2cccc3ccccc23)c(=O)[nH]1,n,u,16µM,u,9.2µM,u
COc1ccc(C(=O)C2CCCN(Cc3ccc4nonc4c3)C2)c(OC)c1 (configuration not stated),n,n,11.6µM,n,u,u
CCOc1cccc(C(=O)Nc2ccc(N(CC)CC)cc2)c1,n,n,21µM,n,u,n
CCn1cc2nc(SCC(=O)Nc3ccc(OC)cc3OC)n(Cc3ccc(OC)cc3)c(=O)c2n1,n,3.7µM,4.1µM,5.2µM,2.6µM,n
Cc1cccc(NC(=O)c2cc(S(=O)(=O)N3CCCC3)cn2C)c1,n,n,n,n,n,n
CCCCNC(=O)COC(=O)c1ccc(NS(=O)(=O)c2ccc3c(c2)OCCO3)cc1,n,n,u,n,n,n
COc1cc(C(=O)Nc2ccc3c(c2)N(C2CCCC2)C(=O)c2ccccc2S3)cc(OC)c1OC,n,x,u,x,u,u
CC1(C)CN(c2ccccc2)C(=O)[C@H]1CC(=O)Nc1ccccc1,n,n,n,n,n,n
CCOCCCNC(c1ccccc1)c1ccncc1 (configuration not stated),n,n,n,n,n,n
C[C@H](CO)N1C[C@H](C)[C@@H](CN(C)S(=O)(=O)c2ccccc2)Oc2ccc(NS(=O)(=O)c3ccccc3)cc2C1=O,n,n,u,n,n,n
SMILES,HepG2 viability,HT1080-NT tox,DT40 TDP1 CPT,HT1080 IDH1KD tx,TDP1 cell noCPT,TGFb inhibitor
Cc1ccc2cc(C#N)c(NCCNC(=S)NCCCN(C)C)nc2c1C,n,21µM,u,u,26µM,n
CC[n+]1c(C)sc2cc(C)ccc21,n,n,3.66µM,n,3.66µM,n
COc1ccc(/C=C/C(=O)NCCCN2CCCCCC2)cc1,n,n,n,n,n,n
CCC1=Nc2cc(C(=O)NCCN3CCCC3)ccc2Sc2ccccc21,n,n,u,n,u,n
O=C(Nc1ccc2c(c1)CCC2)C1CCCN(c2ncccn2)C1 (configuration not stated),n,n,n,n,u,n
Cc1ccc2ncnc(NCc3ccco3)c2c1,n,x,7.08µM,x,4.47µM,n
S=C(NCCOCCOCCNC(=S)Nc1ccccc1)Nc1ccccc1,n,n,n,n,n,n
COc1ccc(OC)c(CCNC(=O)c2ccc3c(c2)N(Cc2ccc(F)cc2)CCS3)c1,n,n,20.6µM,n,u,n
C[n+]1cccc(O)c1SCc1ccccc1,n,n,5.2µM,23µM,4.6µM,u
Cc1ccc(-c2nn(CC(=O)NCc3ccccc3)c3c2cnc2ccc(F)cc23)cc1C,n,x,n,x,n,n
CCC(CO)NC(=O)C(=O)Nc1c2c(nn1-c1ccc(F)cc1)CSC2 (configuration not stated),n,x,n,x,n,n
Cc1ccccc1NC(=O)CSc1nc2ccc(NC(=O)COc3ccccc3F)cc2s1,n,x,13µM,x,10µM,u
COc1ccc(Cl)cc1Nc1cc(C)nc2ccccc12,n,n,u,n,15µM,n
COc1ccc(S(=O)(=O)n2ccc(C(C)Oc3ccc(-c4ccccc4)c(F)c3)n2)cc1 (configuration not stated),n,n,26µM,u,18µM,n
O=S(=O)(NCC(c1ccccc1)N1CCc2ccccc21)c1ccc(Cl)cc1 (configuration not stated),n,x,u,x,u,u
CC(C)(C)N(NC(=O)OCc1ccccc1)C(=O)c1ccccc1Cl,n,n,n,n,n,n
CC(=O)Nc1c(Cl)c2c(c(Cl)c1Br)-c1ccc(Cl)cc1C2,n,n,u,n,u,n
CCOC(=O)[C@]12CCCC=C1N(Cc1ccccc1)C(=O)[C@H](CC(=O)NCc1cccc3ccccc13)C2,x,u,18.4µM,u,n,x
COc1cc(/C=C/C(=O)Nc2ccc(C(C)=O)cc2)cc(OC)c1OC,n,n,u,n,20.6µM,n
Cc1ccc(S(=O)(=O)N2CCC(C(=O)NCCCn3ccnc3)CC2)cc1,n,n,n,n,u,n
COc1ccc(OC)c(Nc2ncnc3c2cnn3-c2cccc(C)c2)c1,n,7.08µM,5.17µM,7.08µM,4.61µM,n
COc1ccc(S(=O)(=O)N2C[C@H]3CON(C)[C@H]3C[C@H]2c2ccc(-c3cccc(F)c3)cc2)cc1,n,n,n,n,u,u
